# From PubChem
# In the library only some 5.4% were active in any assay of this set; here they are far more common.
# GAA850 FXN act = frataxin GAA850 promoter activation; activation, % at 6 µM; HEK293 lucGAA850 FXN promoter luciferase reporter, 24 h; percent of 10 µM SAHA response; 360,000 tested, 0.56% active;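 active means activation above the average of all compounds screened plus 3 SD, cutoff fixed separately per campaign, cut at about 7.5% in these data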;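 further: 0% = DMSO wells and 100% = 10 µM SAHA wells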
# HSF1 activator = increases HSF-1 driven luciferase reporter signal. activation, % at 9 µM. NIH3T3-HGL HSF-1 luciferase reporter, MG132, 8 h; 100% = twice DMSO control signal. 300,000 tested, 1.7% active;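 active means mean replicate activation of at least 50% with a set share of replicates each reaching 50%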;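 further: 0% = median of the neutral control wells and 100% = twice that signal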
# NR0B1 inh = NR0B1 (DAX1) inhibition; inhibition, % at 6.75 µM; 340,000 tested, 0.99% active; AID 504766; HEK293 Gal4-DAX1 luciferase reporter, luminescence;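 active means inhibition above the mean over all tested compounds plus 3 SD, cut at about 4.2% in these data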;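 further: 0% = DAX1-transfected cells with DMSO and 100% = empty-vector control cells with DMSO; inhibition shows as a rise in luminescence from relieved DAX1 repression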
# Target sequence (P51843 207-470 limits assumed): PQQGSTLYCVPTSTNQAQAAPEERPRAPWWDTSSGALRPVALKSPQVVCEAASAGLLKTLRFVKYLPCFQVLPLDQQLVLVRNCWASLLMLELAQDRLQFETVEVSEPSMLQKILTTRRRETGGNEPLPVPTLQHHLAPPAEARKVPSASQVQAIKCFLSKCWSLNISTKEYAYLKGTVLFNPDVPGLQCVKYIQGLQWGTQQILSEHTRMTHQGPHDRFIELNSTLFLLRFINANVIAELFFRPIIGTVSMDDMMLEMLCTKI
# HSF1 inhib = HSF1 inhibition | 300,000 tested, 0.77% active | activity change, negative = inhibition, % at 7.5 µM (by protocol) | NIH3T3-HGL HSE-luciferase, MG132-induced, luminescence 8 h; stronger effect = lower value | AID 2098;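 active means more than half of replicate wells show activity change below -50%, luminescence cut by over half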;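 further: luciferase reports HSF-1 transcriptional activity via heat shock element; 0% = median of DMSO wells and -100% = zero luminescence signal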
# AHR activator = human AHR activation. P35869. AHR-responsive luciferase reporter cells, luminescence. activation, % at 5 µM. 320,000 tested, 2.5% active. AID 2796; in the data active means activation above about 47%;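 further: 0% = vehicle wells and 100% = reference agonist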
# An asterisk follows results filed as active; ? = inconclusive; / = no result shown.
SMILES,GAA850 FXN act,HSF1 activator,NR0B1 inh,HSF1 inhib,AHR activator
COc1coc(C(O)CN)cc1=O (centres undefined),-1.1,17.1,-0.1,-6.9,-3.4
Cc1ccc(NC(=S)NNC(=O)c2nnn(-c3ccccc3)c2C)cc1,0.9,12.2,1.7,3.9,-0.9
COc1cc(C(=O)NCc2ccc(S(N)(=O)=O)cc2)ccc1OCC(=O)N1CCOCC1,1.2,/,1.1,/,-2.9
Cc1nn(-c2ccccc2)c2sc(C(=O)N3CCOCC3)cc12,0.9,25.6,2.1,10.4,77.9*
CC(C)(Oc1ccc(Cl)cc1)C(=O)Nc1ccc2oc(-c3ccncc3)nc2c1,-1.2,110.1*,-0.8,54.5,-5.7
N#C/C(=C\c1ccccc1[N+](=O)[O-])c1nc(C2CC2)cs1,3.6,51.0*,-1.1,33.9,105.6*
Cn1cc(C(=O)N/N=C/c2ccc3c(c2)OCO3)c2ccccc21,-1.8,2.5,-3.7,-0.7,-6.4
CCc1ccc2oc(-c3ccc(OC)cc3)cc(=Nc3cccc(C(=O)O)c3)c2c1,3.4,0.5,-1.0,-9.2,-12.2
N#CCCN(C(=O)COC(=O)CCc1c[nH]c2ccccc12)c1ccc(F)cc1,-0.3,-0.7,0.1,4.5,19.6
O=C(NC1CCCCC1)c1ccc2[nH]c(=O)c(=O)[nH]c2c1,0.6,-8.5,0.2,1.5,2.6
O=C1C=C(c2ccc3c(c2)OCCO3)C[C@@H](c2ccc(F)cc2)C1,3.0,/,0.6,/,0.9
O=C(Cn1cnc2ccccc21)N/N=C/c1ccc([N+](=O)[O-])cc1,-0.1,4.6,0.0,-16.2,48.7*
CC(C)(C)CC(=O)Nc1cccc(-c2cn3cccnc3n2)c1,6.8,23.5,4.0,10.0,47.6*
C/C(=N\Nc1nc2ccccc2[nH]1)c1ccc(N2CCOCC2)cc1,6.3,31.6,0.1,3.4,76.3*
CC(C)NC(=O)C1(C)CCN1C(=O)C1(c2ccccc2)CC1 (centres undefined),2.1,/,/,/,/
O=C(CSC1CC(=O)N(c2ccc(C(=O)O)cc2)C1=O)Nc1ccc(Cl)cc1 (centres undefined),1.8,-2.9,6.5*,-6.1,3.7
CCC(=O)OCCNc1cc(Sc2nccn2C)c2nonc2c1[N+](=O)[O-],6.9,436.8*,2.2,400.4,-0.7
CCCCCCCC(=O)NNC(=O)Cc1ccccc1,0.7,-5.7,0.5,-8.0,-0.2
Cc1csc(N/N=C/c2c(F)cccc2Cl)n1,1.4,8.0,0.7,-2.1,57.2*
Cc1cc(C)c(C#N)c(SCC(=O)C(C)(C)C)n1,4.8,12.7,-0.1,-1.1,59.2*
S=C(N/N=C/c1ccc(Br)cc1)N1CCCCC1,4.5,55.4*,6.7*,32.0,-3.1
Oc1ccccc1C1NN=C(c2ccccc2)S1 (centres undefined),6.0,81.2*,3.1,71.2,40.8
O=C(CCSc1ccccc1)Nc1nc2c(s1)COc1ccccc1-2,1.6,24.0,0.9,14.0,52.0*
O=C(NCCN1CCOCC1)c1cc(-c2ccc(F)cc2)on1,6.3,22.6,0.5,8.3,19.1
CCn1ncc(/C=N/NC(=O)c2cc(Cl)ccc2OC)c1C,2.5,-9.8,0.0,-5.0,76.5*
SMILES,GAA850 FXN act,HSF1 activator,NR0B1 inh,HSF1 inhib,AHR activator
CCOc1ccc(N(CC(=O)NCc2ccccc2C)S(C)(=O)=O)cc1,3.6,22.5,4.3*,12.0,6.5
COc1ccc(-c2c([C@H]3[C@H]4C=CC[C@@H](C)[C@@H]4C(=O)N3Cc3ccccc3)ccc3ccccc23)cc1OC,-1.9,-16.4,0.4,-24.1,-1.0
COc1cc2c(cc1NCc1ccc3c(c1)OCO3)oc1ccccc12,1.2,24.2,0.3,-4.8,15.7
Cc1ccccc1NC(=O)c1ccc2c(c1)CCN2S(C)(=O)=O,3.0,3.6,-0.4,3.7,/
CC(C)CN(C(=O)c1cc2ccccc2o1)c1c(N)n(CC(C)C)c(=O)[nH]c1=O,3.2,1.7,0.3,0.1,3.6
COc1cccc(CCNC(=O)CCCC(=O)c2ccccc2)c1,-1.8,-7.1,0.6,0.7,0.4
CCCCCCN1C=C/C(=C\C=C(C#N)C#N)c2ccccc21,-0.1,19.9,1.8,8.2,4.4
COc1ccccc1CCNC(=O)CN1C(=O)c2ccccc2S1(=O)=O,0.8,2.9,0.2,-1.5,-1.7
COc1cc([N+](=O)[O-])ccc1N/C=C/C(=O)c1cccs1,-2.5,12.0,-1.8,2.2,51.0*
COc1ccc(Nc2oc(-c3ccc(Cl)cc3)nc2C#N)cc1,-1.8,?,0.7,25.8,-2.8
C/C(=N\Nc1nncc2ccccc12)c1ccc(C(C)(C)C)cc1,3.5,32.2,4.9*,7.7,-0.2
O=C(CCCCCNC(=O)N1CCn2c1nc1ccccc12)N[C@@H](Cc1ccccc1)C(=O)O,0.1,5.3,4.5*,4.5,-0.7
O=C(Nc1ncc(Cc2cccc(Cl)c2)s1)c1cccs1,1.5,20.7,0.7,28.3,-1.1
CNc1nc2ccccc2n1CC(=O)c1ccccc1,2.3,27.7,1.1,13.6,/
O=C(COC(=O)c1ccc[n+]([O-])c1)Nc1cc([N+](=O)[O-])ccc1Cl,0.9,/,1.1,/,13.4
O=C(CN(CC1CCCO1)C(=O)CNS(=O)(=O)c1ccc(F)cc1)NC1CCCC1 (centres undefined),1.0,62.5*,-0.1,21.0,-0.5
CC(=O)Nc1ccc(/C(C)=N\NC(=O)c2ccc(-c3ccccc3)cc2)cc1,/,3.3,/,-0.3,13.6
CC(C)CNC(=O)C1CCN(S(=O)(=O)c2ccc3c(c2)OCCO3)CC1,-0.5,-13.2,0.5,-0.1,-0.3
Cc1ccc(S(=O)(=O)NCc2ccccc2)cc1C(=O)NCCc1ccc(S(N)(=O)=O)cc1,-3.0,/,0.3,/,0.2
Brc1ccc(-c2nnc(Cc3ccccc3)o2)cc1,4.1,56.4*,/,33.9,0.8
Nc1ncnc2c1ncn2[C@@H]1O[C@H](CNS(=O)(=O)c2cc3ccccc3s2)[C@@H](O)[C@H]1O,3.3,/,-0.7,/,/
O=C(/C=C(/c1ccc(Cl)cc1)n1cncn1)c1ccccc1,3.2,16.1,0.3,14.2,64.5*
NC(=O)c1nc[nH]c1C(=O)Nc1cccc(C(F)(F)F)c1,2.5,/,0.6,/,45.0
COc1ccc(OC)c(/C=C/C(=O)N2CCCc3ccccc32)c1,4.3,5.3,-0.3,10.5,22.3
c1ccc(Cc2nnc(-c3ccccc3)o2)cc1,2.7,29.4,4.0,20.5,0.7
COc1cccc2sc(NC(=O)c3ccc(Br)s3)nc12,0.3,33.2,1.1,20.8,71.4*
O=C(NC(=S)Nc1nc(-c2ccccc2)cs1)c1cccs1,1.1,-3.3,0.1,-8.7,67.9*
Clc1ccc(-c2cnc3ccccc3n2)cc1,5.2,34.4,2.9,19.4,52.5*
CSc1ncccc1C(=O)NC1CC(C)(C)Cc2c1cnn2-c1ccccc1C (centres undefined),-1.0,23.1,-1.1,-1.0,-1.4
